mHTT-CaM PPI inh: disrupts binding of mutant huntingtin to calmodulin | AlphaScreen His-mHTT/GST-CaM binding, luminescence | inhibition, % at 15 µM | 190,000 compounds, 3.6% hits | P42858
Target sequence (P42858 whole entry, looked up, change not shown): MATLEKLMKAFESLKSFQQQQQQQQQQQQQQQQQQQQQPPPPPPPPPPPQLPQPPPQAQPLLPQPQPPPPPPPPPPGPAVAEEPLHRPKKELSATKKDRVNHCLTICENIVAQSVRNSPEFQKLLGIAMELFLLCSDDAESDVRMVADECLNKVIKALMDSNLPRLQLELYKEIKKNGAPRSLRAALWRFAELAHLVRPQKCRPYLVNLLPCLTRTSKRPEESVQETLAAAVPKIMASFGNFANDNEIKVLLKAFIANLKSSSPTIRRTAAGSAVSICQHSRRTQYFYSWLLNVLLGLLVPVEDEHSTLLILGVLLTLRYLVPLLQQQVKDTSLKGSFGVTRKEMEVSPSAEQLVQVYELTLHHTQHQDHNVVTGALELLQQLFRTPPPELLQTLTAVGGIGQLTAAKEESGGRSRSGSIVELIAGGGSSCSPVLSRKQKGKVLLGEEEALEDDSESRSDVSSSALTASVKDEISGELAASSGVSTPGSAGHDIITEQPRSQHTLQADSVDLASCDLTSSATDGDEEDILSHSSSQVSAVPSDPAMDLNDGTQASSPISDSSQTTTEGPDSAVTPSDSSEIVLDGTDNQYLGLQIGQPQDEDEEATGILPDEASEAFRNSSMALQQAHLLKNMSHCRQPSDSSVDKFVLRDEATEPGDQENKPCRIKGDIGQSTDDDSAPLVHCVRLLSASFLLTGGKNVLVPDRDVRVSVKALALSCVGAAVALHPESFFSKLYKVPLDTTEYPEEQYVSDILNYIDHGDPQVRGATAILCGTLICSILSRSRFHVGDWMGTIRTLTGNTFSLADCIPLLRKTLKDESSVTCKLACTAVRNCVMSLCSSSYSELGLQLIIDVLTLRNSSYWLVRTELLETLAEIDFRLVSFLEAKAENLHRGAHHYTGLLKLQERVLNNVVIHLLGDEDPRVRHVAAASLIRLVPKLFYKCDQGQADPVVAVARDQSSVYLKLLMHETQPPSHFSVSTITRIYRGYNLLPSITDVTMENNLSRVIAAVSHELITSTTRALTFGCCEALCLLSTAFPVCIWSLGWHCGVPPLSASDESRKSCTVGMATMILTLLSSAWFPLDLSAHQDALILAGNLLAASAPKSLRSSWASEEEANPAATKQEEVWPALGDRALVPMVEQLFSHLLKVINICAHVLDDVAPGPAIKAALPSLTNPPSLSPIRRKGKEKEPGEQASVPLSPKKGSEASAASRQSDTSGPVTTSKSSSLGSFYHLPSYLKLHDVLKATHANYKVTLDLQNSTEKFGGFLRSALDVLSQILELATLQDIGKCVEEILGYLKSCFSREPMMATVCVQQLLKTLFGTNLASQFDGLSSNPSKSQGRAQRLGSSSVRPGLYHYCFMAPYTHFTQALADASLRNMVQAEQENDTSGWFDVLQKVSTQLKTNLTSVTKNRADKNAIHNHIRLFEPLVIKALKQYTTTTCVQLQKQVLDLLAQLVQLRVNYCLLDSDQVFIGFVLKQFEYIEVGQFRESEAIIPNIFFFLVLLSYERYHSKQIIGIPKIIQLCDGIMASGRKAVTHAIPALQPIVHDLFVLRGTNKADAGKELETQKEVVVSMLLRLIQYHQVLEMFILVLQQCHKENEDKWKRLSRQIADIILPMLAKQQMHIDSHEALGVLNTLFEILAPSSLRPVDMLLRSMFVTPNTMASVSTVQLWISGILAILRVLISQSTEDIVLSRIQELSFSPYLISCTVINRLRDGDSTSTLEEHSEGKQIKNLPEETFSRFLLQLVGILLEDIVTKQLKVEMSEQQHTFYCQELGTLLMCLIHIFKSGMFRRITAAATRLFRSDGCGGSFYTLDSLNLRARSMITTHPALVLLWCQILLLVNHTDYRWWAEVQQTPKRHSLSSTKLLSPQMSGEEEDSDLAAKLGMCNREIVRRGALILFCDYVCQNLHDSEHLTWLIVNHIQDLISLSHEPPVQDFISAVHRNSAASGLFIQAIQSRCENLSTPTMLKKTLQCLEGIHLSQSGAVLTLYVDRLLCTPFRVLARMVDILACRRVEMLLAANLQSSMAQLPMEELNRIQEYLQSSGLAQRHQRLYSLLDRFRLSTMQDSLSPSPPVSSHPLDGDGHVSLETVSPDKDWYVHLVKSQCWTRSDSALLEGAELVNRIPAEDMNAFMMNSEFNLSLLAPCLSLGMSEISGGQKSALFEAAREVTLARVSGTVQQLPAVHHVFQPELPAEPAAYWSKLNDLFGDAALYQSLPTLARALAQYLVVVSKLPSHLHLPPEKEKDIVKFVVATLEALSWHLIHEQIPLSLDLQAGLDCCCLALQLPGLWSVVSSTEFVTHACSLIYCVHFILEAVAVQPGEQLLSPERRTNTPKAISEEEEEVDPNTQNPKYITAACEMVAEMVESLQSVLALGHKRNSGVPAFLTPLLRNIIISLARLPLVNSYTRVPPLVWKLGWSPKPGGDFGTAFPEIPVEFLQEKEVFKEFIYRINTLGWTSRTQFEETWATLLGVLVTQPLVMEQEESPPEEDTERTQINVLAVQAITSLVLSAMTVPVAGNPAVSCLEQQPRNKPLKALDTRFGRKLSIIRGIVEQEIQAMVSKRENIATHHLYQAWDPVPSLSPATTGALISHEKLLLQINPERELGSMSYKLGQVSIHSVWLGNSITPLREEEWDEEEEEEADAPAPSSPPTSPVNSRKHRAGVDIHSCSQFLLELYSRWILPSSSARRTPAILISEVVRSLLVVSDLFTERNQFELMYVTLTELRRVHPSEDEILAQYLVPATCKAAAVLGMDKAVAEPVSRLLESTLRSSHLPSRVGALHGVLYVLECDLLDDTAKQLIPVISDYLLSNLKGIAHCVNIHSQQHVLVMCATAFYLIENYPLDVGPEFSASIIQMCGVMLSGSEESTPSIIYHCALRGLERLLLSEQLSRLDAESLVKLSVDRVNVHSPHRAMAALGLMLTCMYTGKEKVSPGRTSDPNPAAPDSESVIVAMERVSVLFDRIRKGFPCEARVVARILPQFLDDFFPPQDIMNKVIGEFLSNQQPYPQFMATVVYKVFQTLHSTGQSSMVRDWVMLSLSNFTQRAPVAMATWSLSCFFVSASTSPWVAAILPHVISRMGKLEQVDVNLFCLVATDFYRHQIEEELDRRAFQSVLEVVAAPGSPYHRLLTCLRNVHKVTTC
Pf apPOL block: Pf-apPOL DNA polymerase inhibition; inhibition, % at 10 µM; 210,000 compounds, 0.25% hits; Recombinant Pf-apPOL, molecular beacon fluorescence, 1.5 h
Large screens that a line does not name were inactive. In the library only some 3.5% were active in any assay of this set; here they are far more common. Rule as the data show it: active = inhibition above about 50%; inactive = the rest.

Nc1ccc(-c2c3ccccc3nc3cc(N)ccc23)cc1	mHTT-CaM PPI inh 100.3
O=C1C2=C(Nc3ccccc3SC2c2ccco2)c2ccccc21 (configuration not stated)	mHTT-CaM PPI inh 69
COc1ccccc1C(=O)Nc1nc2n(n1)C(c1ccccc1)C=C(c1ccccc1)N2 (configuration not stated)	mHTT-CaM PPI inh 68
Cc1oc2ccc(OCc3ccccc3)cc2c1C(=O)O	none
O=C(NCCCN1CCOCC1)C1CC2CCC1C2 (configuration not stated)	none (no result: Pf apPOL block)
CS(=O)(=O)c1ccc2nc(NC(=O)/C=C/c3ccccc3Cl)sc2c1	mHTT-CaM PPI inh 75
CCCS(=O)(=O)N1CCCc2ccc(NC(=O)NC3CCCCC3)cc21	none
O=S(=O)(c1cccn2cnnc12)N(Cc1ccc(F)cc1)c1ccc(F)cc1	none
COc1cccc(NS(=O)(=O)c2cccc3cccnc23)c1	none
CC(=O)COc1ccc2c(c1)OC(=CC=Cc1ccccc1)C2=O	mHTT-CaM PPI inh 88
COc1ccc(C2=NOC(C(=O)Nc3cccc(C(C)=O)c3)C2)cc1OC (configuration not stated)	none
CC(=O)CC1c2cc(F)ccc2C=C(c2ccsc2)N1c1ccc(C#Cc2cncn2C)cc1 (configuration not stated)	mHTT-CaM PPI inh 74.8
Cn1ccc2c(-c3ccc(F)cc3F)cc3c(c21)C1CCC3C1 (configuration not stated)	mHTT-CaM PPI inh 59
COC(=O)c1c(C)[nH]c(C)c1C=C(C#N)C(=O)c1ccc(OC)cc1	none (no result: mHTT-CaM PPI inh)
N#C/C(=C\c1ccccc1F)c1nc(-c2cccs2)cs1	none
O=[N+]([O-])C1=Cc2cc(Br)cc(Br)c2OC1c1ccc2c(c1)OCO2 (configuration not stated)	mHTT-CaM PPI inh 84
COc1cccc(C=C2Oc3cc(OCC(C)=O)ccc3C2=O)c1	none
Cc1cc(Cc2cc(C(C)(C)C)c(O)c(C(C)(C)C)c2)c(O)c(C(C)(C)C)c1	none (no result: Pf apPOL block)
COc1ccccc1C(=O)Nc1ccccn1	none
C=C(C)Cn1c(C(=O)N2CCN(C)CC2)cc2sc(C)cc21	none
Cc1[nH]c(C(=O)N2CCC(CC(=O)NCCCN3CCN(C)CC3)CC2)c(C)c1C	none
CC(=O)N1CCC2(CC1)N=C(c1cc(Cl)ccc1O)CC(c1ccc(C)cc1)N2 (configuration not stated)	none
CN1C(=O)CCC2(CNC(=O)COc3cccc(Cl)c3)CCCC12 (configuration not stated)	none
O=C(c1ccc2c(c1)OCO2)N1CC(=O)N(CCc2ccccc2)C(=O)C1	none
CC(Cl)C(=O)Nc1c(-c2ccc(C(F)(F)F)cc2)nc2ccccn12 (configuration not stated)	mHTT-CaM PPI inh 55
CCCCC(CC)C(=O)Nc1sc(C)c(CC)c1C(N)=O (configuration not stated)	none
O=C(NC1CCCC1)C1CCN(c2nc3cccnc3s2)CC1	none
COc1ccc(CNc2ccc(C)c(C)c2)c(OC)c1	mHTT-CaM PPI inh 58.1
COc1ccccc1CNC(=O)Cc1nc2nc(C)c(Cc3cccc(Cl)c3)c(C)n2n1	mHTT-CaM PPI inh 57
CSc1ccc(C(=O)O)s1	Pf apPOL block 88.2
Cc1ccc(-c2cc(C(=O)Nc3cccnc3)c3ccccc3n2)o1	none
CCOc1ccc(CN2CCc3nc(Nc4ccc5c(c4)OCO5)ncc3C2)cc1OCC	none
Cc1ccccc1C1CN(S(=O)(=O)c2ccccc2)CC1C(=O)N1CCOCC1 (configuration not stated)	none
CCOc1ccc(NC(=O)C2CC(=O)N(CCc3c[nH]c4ccc(Cl)cc34)C2)cc1 (configuration not stated)	mHTT-CaM PPI inh 99.3
COc1cccc(Nc2c(C(=O)N3CCCCC3)cnc3nc(C)ccc23)c1	none
CC(C)=CC1C(CN)C1(C)C (configuration not stated)	mHTT-CaM PPI inh 96
Cc1ccc(Nc2c(-c3nc(C)no3)cnc3nc(C)ccc23)c(C)c1	none
COc1ccc(N2CC(c3nnc(NC(=O)c4ccco4)o3)CC2=O)cc1 (configuration not stated)	none
CCn1ccc2c(ccn2CC(=O)Nc2c(C)cccc2C)c1=O	none
O=[N+]([O-])c1cc(CN2CCCC2)c2cccnc2c1O	mHTT-CaM PPI inh 100
N#Cc1ccc(C(=O)Nc2nnc3ccccn23)cc1	none
Cc1[nH]nc(-n2cnc3ccccc32)c1[N+](=O)[O-]	none
O=C1c2cccnc2C(=O)N1c1ccc(Oc2ccc(N3C(=O)c4cccnc4C3=O)cc2)cc1	mHTT-CaM PPI inh 99.0
Cn1c(COc2ccccc2)nn(CN2CCC3(CC2)OCCO3)c1=S	none (no result: Pf apPOL block)
O=[N+]([O-])c1ccccc1C1Nc2c(cccc2[N+](=O)[O-])C2C=CCC21 (configuration not stated)	mHTT-CaM PPI inh 65
Cc1noc(C2CN(S(=O)(=O)Cc3ccccc3)CC2C)n1 (configuration not stated)	none
COc1cc(OC)c(OC)cc1CN1CCc2nc(Nc3ccc(F)cc3)ncc2C1	mHTT-CaM PPI inh 70.2
COc1ccccc1Nc1nc(-c2ccc(OC)c(OC)c2)cs1	none
COc1cccc(CNC(=O)c2nc(-c3ccc(C)cc3)n3c2CCCCC3)c1	mHTT-CaM PPI inh 74.4
COc1ccc(-c2[nH]nc3c2C(c2cc(Cl)c(O)c(OC)c2)C(C#N)=C(N)O3)cc1 (configuration not stated)	none
CC(C)C(=O)NC(c1ccc(N(C)C)cc1)c1ccc2cccnc2c1O (configuration not stated)	mHTT-CaM PPI inh 100
CCc1ccc(NC(=O)c2ccc(-n3cc(CNC(=O)C4CC4)cn3)cc2)cc1	none
CC1CCN(C(=O)C2CCN(c3cncnc3N(C)C)CC2)CC1	none
CCN1c2cc(C)ccc2-n2cccc2C12CCN(C(=O)Cc1cccs1)CC2	mHTT-CaM PPI inh 98
Cc1noc(C)c1C(=O)N1CCN(C(c2ccc(F)cc2)c2ccc(F)cc2)CC1	none
CCN1c2cc(C)ccc2-n2cccc2C12CCN(C(=O)Nc1ccccc1C)CC2	none
CC(C)CN1CCC(N2CCC(C(C)O)CC2)CC1 (configuration not stated)	none
CN1C(=O)/C(=C\c2nc3ccccc3c(=O)[nH]2)c2ccccc21	none
OCCCNc1ncnc2c1sc1nc(N3CCOCC3)c3c(c12)CCCC3	none
O=C(c1cc(F)c(F)cc1Cl)N1CCN(c2ccc([N+](=O)[O-])c3cccnc23)CC1	mHTT-CaM PPI inh 50.1
O=C1CCCC2=C1C(c1ccco1)C1=C(N2)c2ccccc2C1=O (configuration not stated)	none
OCCN(Cc1ccccc1)CC(O)COc1cccc2ccccc12 (configuration not stated)	none
O=C(c1ccccn1)N1CC(c2nc(-c3cccc(Cl)c3)no2)C1	none
COc1ccccc1Nc1nc(-c2ccccc2)cs1	none
CSc1ccc(C2C(C#N)=C(N)N3C(=C2C#N)Sc2ccccc23)cc1 (configuration not stated)	none (no result: Pf apPOL block)
CN1CCCN(Cc2ccccc2[N+](=O)[O-])CC1	none
CN(C)C=Nc1nnc(Sc2ccc(C(F)(F)F)cc2[N+](=O)[O-])s1	none (no result: mHTT-CaM PPI inh)
O=c1[nH]c2cc[nH]c(=O)c2[nH]1	none (no result: Pf apPOL block)
CC/C(=C\c1ccccc1)c1cccc2oc3ccccc3c12	none
COc1ccccc1Nc1nc(-c2c(C)nc3sccn23)cs1	mHTT-CaM PPI inh 80
COC(=O)c1n[nH]nc1[N+](=O)[O-]	none (no result: Pf apPOL block)
O=C(c1cccc(-c2ccc(Oc3ccccc3)nn2)c1)N1CCCC1	none

Screening results (PubChem)
